According to PubChem BioAssay (NCATS):
Results filed as inconclusive are left out. The list shows a part of the results. Active and inactive are the calls of the source. Unless noted, calls follow the shape of the dose curve; as a rule, active = well fitted curve in the direction sought with a large enough effect; inconclusive = small, poorly fitted or top-dose-only effect, or another doubt; inactive = no such curve, though single readings can be large; an effect the other way counts as inactive or inconclusive.

Assays:
[1] = qHTS for differential inhibitors of proliferation of Plasmodium falciparum line HB3 (AID 1886); conditions: Potency: Plasmodium falciparum HB3 proliferation inhibition;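 also: parasites grown with compound for 72 h before SYBR Green readout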; also: potency is read from the fitted curve at half-maximal effect
[2] = target: Ferritin light chain (Equus caballus) (UniProt P02791); assay: qHTS Validation Assay for Identification of Novel General Anesthetics (AID 2323); also: series mostly up to about 77 µM
Ferritin light chain (Equus caballus), sequence (P02791 2-175 limits assumed): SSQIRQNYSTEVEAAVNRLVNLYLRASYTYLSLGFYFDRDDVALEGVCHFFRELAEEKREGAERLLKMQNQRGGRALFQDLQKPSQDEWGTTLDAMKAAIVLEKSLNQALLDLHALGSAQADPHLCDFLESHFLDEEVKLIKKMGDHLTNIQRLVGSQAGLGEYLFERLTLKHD
Method in brief: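 Horse-spleen apoferritin (10 uM) in PBS with 50% saturated 1-aminoanthracene; compounds pin-transferred, 10 min at room temperature. Fluorescence read at 380/535 nm, normalized to free 1-AMA and 1-AMA/apoferritin values; four-parameter Hill fit.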

[3] = target: ATP-dependent DNA helicase Q1 (Homo sapiens) (UniProt P46063); assay: qHTS Validation Assay for Inhibitors of RecQ-Like Dna Helicase 1 (RECQ1) (AID 2353)
Method in brief: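 50 nM RECQ1T1 preincubated 15 min with compound in Tris pH 8.0 buffer with MgCl2, DTT, Tween-20 and 2.5 ug/ml poly(dI-dC); started with 200 nM TAMRA/BHQ-2 forked duplex and 2 mM ATP. Unwinding read as fluorescence (525/598 nm), two reads 2 h apart.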

[4] = target: RecQ-like DNA helicase BLM (Homo sapiens) (UniProt P54132); assay: qHTS Validation Assay for Inhibitors of Bloom's syndrome helicase (BLM) (AID 2364)
RecQ-like DNA helicase BLM (Homo sapiens), sequence (P54132 whole entry, looked up): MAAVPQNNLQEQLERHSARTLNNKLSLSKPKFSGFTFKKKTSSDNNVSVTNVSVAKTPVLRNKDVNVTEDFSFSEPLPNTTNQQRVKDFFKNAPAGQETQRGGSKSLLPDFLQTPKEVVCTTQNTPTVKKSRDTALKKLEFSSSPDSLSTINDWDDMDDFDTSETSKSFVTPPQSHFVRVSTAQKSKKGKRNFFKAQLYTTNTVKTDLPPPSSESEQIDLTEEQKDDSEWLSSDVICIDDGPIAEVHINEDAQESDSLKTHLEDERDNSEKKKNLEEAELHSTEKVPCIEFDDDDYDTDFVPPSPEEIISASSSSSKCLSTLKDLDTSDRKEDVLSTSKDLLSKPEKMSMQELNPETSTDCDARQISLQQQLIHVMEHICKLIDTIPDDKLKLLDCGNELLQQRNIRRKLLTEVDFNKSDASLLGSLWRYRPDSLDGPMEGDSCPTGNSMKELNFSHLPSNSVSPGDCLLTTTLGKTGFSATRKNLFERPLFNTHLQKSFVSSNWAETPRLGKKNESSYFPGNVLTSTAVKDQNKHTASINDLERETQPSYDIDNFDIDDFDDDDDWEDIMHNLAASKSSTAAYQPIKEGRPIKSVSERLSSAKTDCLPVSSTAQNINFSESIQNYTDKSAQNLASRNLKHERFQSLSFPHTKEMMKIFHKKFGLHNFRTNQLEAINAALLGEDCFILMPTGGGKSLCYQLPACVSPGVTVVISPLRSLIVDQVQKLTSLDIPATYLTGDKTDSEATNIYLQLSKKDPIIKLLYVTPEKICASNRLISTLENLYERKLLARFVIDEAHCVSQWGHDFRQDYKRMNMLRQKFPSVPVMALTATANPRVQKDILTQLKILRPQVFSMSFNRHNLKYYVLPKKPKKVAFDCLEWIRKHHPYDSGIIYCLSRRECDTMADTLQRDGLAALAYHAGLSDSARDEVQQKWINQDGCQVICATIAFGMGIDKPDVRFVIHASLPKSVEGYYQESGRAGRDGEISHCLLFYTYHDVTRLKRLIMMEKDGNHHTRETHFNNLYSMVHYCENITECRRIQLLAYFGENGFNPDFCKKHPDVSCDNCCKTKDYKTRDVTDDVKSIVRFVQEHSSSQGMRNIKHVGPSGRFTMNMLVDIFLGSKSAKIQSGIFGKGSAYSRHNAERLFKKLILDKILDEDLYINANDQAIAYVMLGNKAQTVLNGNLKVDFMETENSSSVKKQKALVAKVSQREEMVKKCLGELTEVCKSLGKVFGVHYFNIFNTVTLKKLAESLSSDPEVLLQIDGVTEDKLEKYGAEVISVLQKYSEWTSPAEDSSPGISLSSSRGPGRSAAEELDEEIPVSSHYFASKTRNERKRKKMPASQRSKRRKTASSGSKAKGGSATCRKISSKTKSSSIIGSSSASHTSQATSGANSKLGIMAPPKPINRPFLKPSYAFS
Method in brief: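 50 nM BLM preincubated 15 min at room temperature with compound in pH 8.0 Tris buffer containing 2.5 ug/ml poly(dI-dC); started with 200 nM TAMRA/BHQ-2 forked duplex and 2 mM ATP (final). Unwinding read as TAMRA fluorescence increase, two reads 2 h apart.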

[5] = Cytometric Cell-Based qHTS for Inhibitors of the mTORC1 Signaling Pathway in MEF (Tsc2-/-, p53-/-) Cells (AID 2660);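 also: percent of cells above a phospho-rpS6 to PI ratio cutoff in each well; series mostly up to about 38 µM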
Method in brief: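 Immunofluorescence qHTS of rpS6 Ser235/236 phosphorylation: MEFs (Tsc2-/-, p53-/-) treated 24 h, 37 C, in DMEM + 10% FBS. Alexa-488 signal normalized to PI count, referenced to rapamycin (7.5 nM) and DMSO; PI cell number recorded for viability.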

[6] = High Content Imaging Cell-Based qHTS for Inhibitors of the mTORC1 Signaling Pathway in MEF (Tsc2-/-, p53-/-) Cells (AID 2666);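 also: percent of cells scored positive for phospho-rpS6 Ser235/236 immunostaining by imaging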; also: potency is read from the fitted curve at half-maximal effect
Method in brief: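 Phospho-rpS6 (Ser235/236) immunofluorescence, normalized and scored as % positive cells using rapamycin and DMSO controls, was read in empty-vector Tsc2-/-, p53-/- MEFs after 24 h compound exposure at 37 C; propidium iodide counted cells.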

[7] = Cytometry Cell-Based qHTS for Inhibitors of the mTORC1 Signaling Pathway in MEF cells (AID 2668);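 also: Tsc2-/- p53-/- mouse embryonic fibroblasts stably re-expressing wild-type Tsc2; percent cells positive for phospho-rpS6 Ser235/236 relative to propidium iodide stain; series mostly up to about 38 µM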
Method in brief: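 MEFs (Tsc2-/-, p53-/- stably expressing WT Tsc2) treated 24 h at 37 degree Celsius, fixed, stained with Alexa-488 anti-phospho-rpS6 Ser235/236 and propidium iodide; Acumen laser scanning. Reported as % positive cells, phospho-S6 normalized to PI.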

[8] = Validation screen for inhibitors of Lassa infection (AID 463096; calls by dose curve; also: potency is read from the fitted curve at half-maximal effect)
[9] = target: Ubiquitin carboxyl-terminal hydrolase 2 (Homo sapiens) (UniProt O75604); assay: qHTS Validation Assay for Inhibitors of Ubiquitin-specific Protease USP2a Using CHOP2 as the Reporter (AID 463106)
Ubiquitin carboxyl-terminal hydrolase 2 (Homo sapiens), sequence (O75604 whole entry, looked up): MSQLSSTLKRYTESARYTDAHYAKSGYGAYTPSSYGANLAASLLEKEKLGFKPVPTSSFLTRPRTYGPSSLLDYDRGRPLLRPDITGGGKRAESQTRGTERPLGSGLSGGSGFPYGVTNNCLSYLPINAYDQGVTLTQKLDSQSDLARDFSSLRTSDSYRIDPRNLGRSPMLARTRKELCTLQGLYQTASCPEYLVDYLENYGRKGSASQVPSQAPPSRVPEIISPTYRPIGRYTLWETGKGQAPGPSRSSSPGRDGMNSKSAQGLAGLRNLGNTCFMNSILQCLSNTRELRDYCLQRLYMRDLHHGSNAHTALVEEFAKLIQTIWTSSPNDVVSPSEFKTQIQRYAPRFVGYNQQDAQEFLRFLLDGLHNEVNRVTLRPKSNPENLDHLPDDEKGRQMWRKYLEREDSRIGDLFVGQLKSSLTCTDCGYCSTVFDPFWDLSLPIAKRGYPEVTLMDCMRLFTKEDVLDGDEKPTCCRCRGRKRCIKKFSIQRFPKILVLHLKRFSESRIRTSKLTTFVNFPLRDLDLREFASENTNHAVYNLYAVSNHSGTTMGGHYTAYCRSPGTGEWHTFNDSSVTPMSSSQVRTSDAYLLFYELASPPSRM
Method in brief: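 USP2 core (10 nM final) was preincubated with compound 30 min at RT in pH 8.0 Tris/CaCl2/beta-ME/CHAPS buffer. Ub-CHOP2 and reporter substrate (25 nM final each) were then added, with fluorescence (Ex 485/Em 531) read after 60 min. Data were normalized to NEM full inhibition and fitted to concentration-response curves.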

[10] = target: DNA polymerase III PolC-type (Bacillus subtilis (strain 168)) (UniProt P13267); assay: qHTS Validation Assay for the Inhibitors of DNA Replication in Gram-Positive Bacteria (AID 485295);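 also: PicoGreen fluorescence of double-stranded DNA made on primed circular M13 template; series mostly up to about 57 µM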
DNA polymerase III PolC-type (Bacillus subtilis (strain 168)), sequence (P13267 whole entry, looked up): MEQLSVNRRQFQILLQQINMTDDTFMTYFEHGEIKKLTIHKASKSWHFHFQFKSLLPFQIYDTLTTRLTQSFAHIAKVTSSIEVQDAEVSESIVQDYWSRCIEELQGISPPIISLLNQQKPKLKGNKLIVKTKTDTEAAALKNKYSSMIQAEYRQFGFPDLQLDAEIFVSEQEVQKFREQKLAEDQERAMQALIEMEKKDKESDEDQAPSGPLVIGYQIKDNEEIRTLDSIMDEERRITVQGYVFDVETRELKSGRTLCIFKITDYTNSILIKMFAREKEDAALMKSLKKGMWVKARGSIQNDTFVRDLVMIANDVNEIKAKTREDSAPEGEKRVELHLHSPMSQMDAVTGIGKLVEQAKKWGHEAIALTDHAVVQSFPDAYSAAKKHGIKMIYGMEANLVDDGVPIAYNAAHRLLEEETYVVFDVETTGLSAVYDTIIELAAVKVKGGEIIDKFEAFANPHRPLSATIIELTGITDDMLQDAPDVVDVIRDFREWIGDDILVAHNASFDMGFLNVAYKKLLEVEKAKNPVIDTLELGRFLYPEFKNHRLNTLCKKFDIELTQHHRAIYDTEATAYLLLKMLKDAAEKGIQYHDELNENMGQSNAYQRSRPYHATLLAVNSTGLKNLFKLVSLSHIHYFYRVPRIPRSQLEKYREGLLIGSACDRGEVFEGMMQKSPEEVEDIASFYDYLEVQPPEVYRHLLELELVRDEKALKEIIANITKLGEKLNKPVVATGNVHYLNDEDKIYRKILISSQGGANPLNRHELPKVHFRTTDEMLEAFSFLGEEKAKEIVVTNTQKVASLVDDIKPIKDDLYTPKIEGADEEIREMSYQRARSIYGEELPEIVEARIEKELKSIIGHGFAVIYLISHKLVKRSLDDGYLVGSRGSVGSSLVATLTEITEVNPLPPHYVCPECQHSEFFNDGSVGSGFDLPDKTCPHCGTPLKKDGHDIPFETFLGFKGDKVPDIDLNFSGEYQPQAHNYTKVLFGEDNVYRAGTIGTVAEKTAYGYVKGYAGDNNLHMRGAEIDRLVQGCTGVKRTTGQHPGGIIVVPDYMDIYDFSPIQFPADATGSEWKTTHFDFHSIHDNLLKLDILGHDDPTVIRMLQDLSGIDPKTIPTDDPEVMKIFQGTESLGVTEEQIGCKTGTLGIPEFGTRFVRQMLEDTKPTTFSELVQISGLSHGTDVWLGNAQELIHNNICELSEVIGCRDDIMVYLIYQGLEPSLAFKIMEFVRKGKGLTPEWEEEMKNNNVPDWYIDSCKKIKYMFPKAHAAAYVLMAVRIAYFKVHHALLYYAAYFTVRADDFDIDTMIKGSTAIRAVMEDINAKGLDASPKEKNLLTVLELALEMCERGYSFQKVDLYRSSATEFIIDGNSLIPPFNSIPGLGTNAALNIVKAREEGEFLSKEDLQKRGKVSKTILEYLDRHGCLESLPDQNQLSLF
Method in brief: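 Reconstituted B. subtilis Pol III holoenzyme (PolC, beta clamp, SSB, primase) preincubated with compound, then M13Gori single-stranded circular template with dNTPs/NTPs added; room temperature reaction. Stopped with EDTA/PicoGreen; dsDNA fluorescence read, EDTA as full-inhibition control.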

[11] = target: Tumor susceptibility gene 101 protein (Homo sapiens) (UniProt Q99816); assay: qHTS Validation Assay for Iinhibitors of HIV-1 Budding by Blocking the Interaction of PTAP/TSG101 (AID 485342; calls by dose curve)
Tumor susceptibility gene 101 protein (Homo sapiens), sequence (Q99816 whole entry, looked up, the tested form may be a part): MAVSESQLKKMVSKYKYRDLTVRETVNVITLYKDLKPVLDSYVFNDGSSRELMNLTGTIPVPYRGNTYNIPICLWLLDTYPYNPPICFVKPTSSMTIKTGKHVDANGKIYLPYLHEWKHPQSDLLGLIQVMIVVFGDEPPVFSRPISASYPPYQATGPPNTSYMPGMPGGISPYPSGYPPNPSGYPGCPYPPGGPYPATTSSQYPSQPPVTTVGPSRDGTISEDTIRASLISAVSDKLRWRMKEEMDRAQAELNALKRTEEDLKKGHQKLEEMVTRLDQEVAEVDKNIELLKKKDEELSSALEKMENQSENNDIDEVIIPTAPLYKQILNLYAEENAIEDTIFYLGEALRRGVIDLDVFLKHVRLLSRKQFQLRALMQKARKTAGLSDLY
Method in brief: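 Tsg101 binding domain (10 uM) with FITC-labeled PTAP peptide (50 nM) in HEPES pH 7.5 buffer, 20 min at r.t. with compounds. Binding measured by fluorescence polarization.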

[12] = qHTS Validation Assay to Find Inhibitors of Chronic Active B-Cell Receptor Signaling (AID 485345; active = well fitted curve in the direction sought with a large enough effect in the main read-out, with a control signal flat, not every such curve was filed as active)
Method in brief: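 TMD8 ABC-DLBCL cells stably carrying doxycycline-inducible IkappaBalpha–green luciferase fusion plus unfused red luciferase; compounds 46 uM to 3 nM, 4 h at 37C with doxycycline. Corrected green/red luminescence ratio normalized to 10 uM MG-132 and basal cell wells; curves fitted.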

[13] = target: Beta-2 adrenergic receptor (Homo sapiens) (UniProt P07550); assay: qHTS validation assay of beta-arrestin-biased ligands of beta2-adrenergic receptor (AID 485366)
Beta-2 adrenergic receptor (Homo sapiens), sequence (P07550 whole entry, looked up): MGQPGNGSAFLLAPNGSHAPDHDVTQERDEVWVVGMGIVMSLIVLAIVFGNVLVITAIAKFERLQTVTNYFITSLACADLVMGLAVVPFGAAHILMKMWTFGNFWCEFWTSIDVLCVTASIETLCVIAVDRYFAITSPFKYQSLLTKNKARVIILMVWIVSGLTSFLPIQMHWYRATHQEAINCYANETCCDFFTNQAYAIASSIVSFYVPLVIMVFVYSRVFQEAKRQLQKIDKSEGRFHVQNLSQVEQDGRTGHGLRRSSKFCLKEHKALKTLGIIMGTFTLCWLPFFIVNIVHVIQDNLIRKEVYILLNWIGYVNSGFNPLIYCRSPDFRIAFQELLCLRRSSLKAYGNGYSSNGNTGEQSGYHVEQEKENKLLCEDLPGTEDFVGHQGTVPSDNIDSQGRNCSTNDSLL
Method in brief: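 Arrestin-recruitment (Tango) reporter: ligand-bound beta2-AR recruits beta-arrestin, releasing tTA, which upregulates luciferase. Titrations of up to 46 microM incubated 18 hr at 37 degrees C before luminescent readout.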

[14] = target: ATP-dependent 6-phosphofructokinase (Trypanosoma brucei brucei) (UniProt O15648); assay: qHTS Validation Assay to Find Inhibitors of T. brucei phosphofructokinase (AID 485368); also: potency is read from the fitted curve at half-maximal effect
ATP-dependent 6-phosphofructokinase (Trypanosoma brucei brucei), sequence (O15648 whole entry, looked up): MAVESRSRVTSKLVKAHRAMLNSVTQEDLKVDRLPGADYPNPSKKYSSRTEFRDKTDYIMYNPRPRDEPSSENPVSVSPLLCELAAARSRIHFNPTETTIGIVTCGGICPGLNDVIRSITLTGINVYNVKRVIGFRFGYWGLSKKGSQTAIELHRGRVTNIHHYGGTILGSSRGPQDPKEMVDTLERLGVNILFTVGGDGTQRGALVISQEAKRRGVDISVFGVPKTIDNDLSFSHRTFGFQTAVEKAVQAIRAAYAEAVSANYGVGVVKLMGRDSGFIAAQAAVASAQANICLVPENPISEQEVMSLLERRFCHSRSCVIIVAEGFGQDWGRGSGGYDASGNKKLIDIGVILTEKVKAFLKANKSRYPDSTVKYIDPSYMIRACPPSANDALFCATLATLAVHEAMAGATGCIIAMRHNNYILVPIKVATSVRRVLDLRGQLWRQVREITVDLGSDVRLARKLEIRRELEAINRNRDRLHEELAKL
Method in brief: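 Steps: substrate mix (0.5 mM F6P, 0.1 mM ATP, MgCl2, TEA pH 8.0); compound; 1.25 nM T. brucei PFK; 45 min RT; ATP depletion 10 min; ADP-to-ATP detection 10 min; luminescence read; curve fitting and classification.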

[15] = qHTS Assay for Modulators of Human Peripheral Myelin Protein 22 (PMP22) Expression/Activity (AID 1967; active = well fitted curve in the direction sought with a large enough effect in the signal ratio; the % refers to the signal ratio)
Method in brief: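 Mouse MSC80 Schwann cells carrying Pmp22 promoter–green click beetle luciferase plus EF-alpha–red luciferase control, dosed 24 h at 37 °C. Dual-filter luminescence, overlap-corrected; %Activity from green/red ratio normalised to untreated cells, concentration-response curves fitted.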

[16] = High Content Imaging Cell-Based qHTS for Inhibitors of the mTORC1 Signaling Pathway in MEF Cells (AID 2667); also: potency is read from the fitted curve at half-maximal effect
Method in brief: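 WT MEFs (Tsc2-/-, p53-/- re-expressing Tsc2), in DMEM + 10% FBS, were treated with compound for 24 h at 37 C. Cells were then fixed and stained for phospho-rpS6 Ser235/236 with propidium iodide as cell count. Values are % positive cells, with thresholds set against rapamycin-treated cells.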

[17] = Validation screen for small molecules that induce DNA re-replication in MCF 10A normal breast cells (AID 463097); also: nearly all actives have a fitted effect of over 60% in size; also: potency is read from the fitted curve at half-maximal effect
Method in brief: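 MCF 10A cells exposed to compound 48 hr at 37 C, 5% CO2, then Hoechst-stained 40 min. Laser-scanning imaging of nuclear DNA content (405 nm ex, 500-530 nm em); re-replication scored as rise in nuclei with elevated fluorescence intensity.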

[18] = target: Endonuclease 4 (Escherichia coli (strain K12)) (UniProt P0A6C1); assay: Counterscreen for APE1 Inhibitors: qHTS Assay for Inhibitors of Endonuclease IV (AID 2565)
Method in brief: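 Cleavage of a quenched abasic-site DNA duplex (50 nM, 5'-TAMRA, 3'-BHQ-2) by 2 nM enzyme is followed as fluorescence increase. Compounds are preincubated with enzyme 15 min at room temperature before substrate addition.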

Measured: Potency

CCOC(=O)c1ncn2c1[C@@H]1CCCN1C(=O)c1cc(OC)ccc1-2
not listed: [15] | [16] | [17] | [18]
inactive: all other assays above

CCCN1CC[C@@H]2c3cc(O)ccc3CC[C@@H]21
not listed: [4] | [17] | [18]
inactive: all other assays above

OC1CCCCC1N1CCC(c2ccccc2)CC1 (stereo not given)
not listed: [4] | [8] | [17] | [18]
inactive: all other assays above

CC(N)[C@H](O)c1ccc(O)c(O)c1 (stereo not given in full)
active: [14] 5.36 µM
not listed: [4] | [7] | [16] | [18]
inactive: all other assays above

C/C(O)=C(\C#N)C(=O)Nc1cc(Br)ccc1Br
not listed: [4] | [12] | [14] | [16] | [17] | [18]
inactive: all other assays above

O=P(O)(O)C(Cl)(Cl)P(=O)(O)O
inactive: [1] | [15] | [2] | [3] | [4] | [8] | [17]

c1ccc2c(c1)[I+]c1ccccc1-2
active: [1] 0.0562 µM | [6] 3.29 µM | [16] 0.0585 µM | [8] 0.251 µM | [17] 6.31 µM
not listed: [5] | [7] | [12] | [15]
inactive: all other assays above

NC(C(=O)O)c1cc(=O)[nH]o1 (stereo not given)
not listed: [4] | [16] | [18]
inactive: all other assays above

c1ccc2cc(CC3=NCCN3)ccc2c1
not listed: [4] | [18]
inactive: all other assays above

C[N+](C)(C)CCOC(=O)CBr
not listed: [16] | [17] | [18]
inactive: all other assays above

NC(=O)COc1c(F)cc(SCCNS(=O)(=O)c2ccccc2)cc1F
not listed: [12] | [14] | [15] | [18]
inactive: all other assays above

CC(C)(C)c1o[nH]c(=O)c1CC(N)C(=O)O (stereo not given)
not listed: [4] | [16] | [17] | [18]
inactive: all other assays above

O=C1C=CC(=O)C=C1
not listed: [4] | [14] | [18]
inactive: all other assays above

CO[C@H]1CC=C2CCN3CCC4=C(CC(=O)OC4)[C@]23C1
not listed: [4] | [18]
inactive: all other assays above

CCCN1CCCC2Cc3[nH]ncc3CC21 (stereo not given)
inactive: [1] | [15] | [2] | [3] | [8]

Cc1[nH]c2ccc(O)cc2c1CCN
not listed: [4] | [17] | [18]
inactive: all other assays above

N[C@@H](Cn1oc(=O)[nH]c1=O)C(=O)O
not listed: [4] | [8] | [17] | [18]
inactive: all other assays above

CCN(CCCl)Cc1ccccc1Br
active: [1] 10 µM
not listed: [2] | [4] | [18]
inactive: all other assays above

CC(N)Cc1c[nH]c2ccc(O)cc12 (stereo not given)
not listed: [4] | [18]
inactive: all other assays above
